Laboratory results reported in PubChem BioAssay (NCATS).
Results filed as inconclusive are left out. The source made the active and inactive calls. Calls follow the shape of the dose curve; as a rule, active = well fitted inhibition curve with a large enough effect; inconclusive = small, poorly fitted or top-dose-only effect; inactive = flat fitted curve, though single readings scatter. Square brackets hold non-standard residues; d marks the D form. Peptide text beside a SMILES is read from it. ξ: configuration not given here. ξPhe(βξ-Me) = CC(c1ccccc1)C(N)C(=O)O; GABA = NCCCC(=O)O

target: Aldehyde dehydrogenase, mitochondrial (Homo sapiens) (UniProt P05091); assay: qHTS for Inhibitors of the Aldehyde Dehydrogenase Family (ALDH2) Primary screen (AID 2061308); details: ALDH2 enzyme inhibition qHTS, 1536-well; series mostly up to 56 µM; activity change, negative = inhibition: at the top concentration;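 also: plate controls were vehicle for no effect and reference inhibitor for full effect; nearly all actives have a fitted effect of over 55% in size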

| Structure (SMILES) | activity change, negative = inhibition |
| --- | --- |
| CCCCNc1ncc(C(=O)NCc2ccc(-n3ccnc3)cc2)c(NC2CCC(O)CC2)n1 (stereo not given) | 62.7% (inactive) |
| O=C(Cc1ccc(-c2ccccc2)cc1)NC1CCC1 | 0.869% (inactive) |
| C/C=C(\C)C(=O)OCC1OC(OC2OC(COC(=O)/C(C)=C/C)C(OC3OC(CO)C(OC(=O)/C(C)=C/C)C(OC(=O)/C(C)=C/C)C3O)C(O)C2O)C(O)C(O)C1OC1OC(CO)C(OC(=O)/C(C)=C/C)C(OC(=O)/C(C)=C/C)C1O (stereo not given) | 3.06% [at 16.9 µM] (inactive) |
| CCOc1ccc(S(=O)(=O)N2CCCCCC2)c2ccccc12 | -4.96% (inactive) |
| CCNC1(C(N)=O)CN(c2nc(C)nc3c(-c4ccc(Cl)cc4)c(-c4ccccc4Cl)nn23)C1 | -17.7% (inactive) |
| COc1cc(/C=C/C(=O)OC[C@H]2O[C@@](CO)(O[C@H]3O[C@H](CO)[C@@H](O)[C@H](O)[C@H]3O)[C@@H](OC(=O)/C=C/c3ccc(O)c(OC)c3)[C@@H]2O)ccc1O | -5.65% [at 16.9 µM] (inactive) |
| OCC1=CC[C@@H]2C=CO[C@@H](O[C@@H]3O[C@H](CO)[C@@H](O)[C@H](O)[C@H]3O)[C@H]12 | 6.82% (inactive) |
| CC1CCC2(C(=O)OC3OC(CO)C(O)C(O)C3O)CCC3(C(=O)O)C(=CCC4C5(C)CCC(OC6OC(C)C(O)C(O)C6O)C(C)(C)C5CCC43C)C2C1C (stereo not given) | 16% [at 16.9 µM] (inactive) |
| CC1NC(=O)CCCNC(=O)C(Cc2c[nH]c3ccccc23)NC(=O)C(C)NC(=O)C(C(C)C)NC(=O)C(C(C)c2ccccc2)NC(=O)C(C(C)C)NC1=O (stereo not drawn) (cyclo([GABA]AV[ξPhe(βξ-Me)]VAW); configuration not given here) | 11.4% [at 16.9 µM] (inactive) |
| C[C@@H]1O[C@@H](O[C@H]2[C@H](OC(=O)[C@]34CCC(C)(C)C[C@H]3C3=CCC5[C@@]6(C)C[C@H](O)[C@H](O[C@@H]7O[C@H](CO)[C@@H](O)[C@H](O)[C@H]7O)[C@@](C)(CO)C6[C@H](O)C[C@@]5(C)[C@]3(C)C[C@H]4O)OC[C@H](O)[C@@H]2O)[C@H](O)[C@H](O)[C@H]1O[C@@H]1OC[C@@H](O)[C@H](O[C@H]2OC[C@](O)(CO)[C@H]2O)[C@H]1O (stereo not given in full) | 5.31% [at 11.2 µM] (inactive) |
| CC1=C(CO)C2(C)CCCC(C)(C)C2C(O)C1O (stereo not given) | 9.59% (inactive) |
| CC1=C2C(O)C(=O)OC(c3ccoc3)C2(C)CCC1O (stereo not given) | 1.86% (inactive) |
| C=CC(C)(O)CO[C@@H]1O[C@H](CO)[C@@H](O)[C@H](O)[C@H]1O (stereo not given in full) | -6.05% (inactive) |
| CC(O)/C=C/C1C(C)C(O[C@@H]2O[C@H](CO)[C@@H](O)[C@H](O)[C@H]2O)C(O)CC1(C)C (stereo not given in full) | -3.3% (inactive) |
| C[C@H]1/C=C/C=C/C=C/C=C/C=C/[C@@H](O)[C@H](C(=O)O)[C@H](O)C[C@H](O)CCC[C@H](O)C[C@H](O)C[C@H](O)[C@@H](C)C(=O)O[C@@H]1C | -1.96% [at 16.9 µM] (inactive) |
| CC1OC(OC2C(CO)OC(OCC3OC(OC(=O)C45CCC(C)(C)CC4C4=CCC6C7(C)CCC(OC8OC(CO)C(O)C(OC9OC(CO)C(O)C(O)C9O)C8O)C(C)(C)C7CCC6(C)C4(C)CC5)C(O)C(O)C3O)C(O)C2O)C(O)C(O)C1OC1OC(CO)C(O)C(O)C1O (stereo not given) | -2.7% [at 11.2 µM] (inactive) |
| CC(=O)N[C@H]1[C@H](O[C@H]2CC[C@@]3(C)C(CC[C@]4(C)C3CC=C3C5CC(C)(C)CC[C@]5(C(=O)O)C(O)C[C@]34C)C2(C)C)O[C@H](CO[C@@H]2O[C@H](C)[C@H](O)[C@H](O)[C@H]2O[C@@H]2OC[C@@H](O)[C@H](O)[C@H]2O)[C@@H](O)[C@@H]1O (stereo not given in full) | 2.12% [at 16.9 µM] (inactive) |
| COc1ccc(CCc2nc3cc(-c4c(C)noc4C)ccc3n2CC(C)N2CCOCC2)cc1Cl (stereo not given) | -1.52% (inactive) |
| CC1(C)CCCC2(C)C1CC=C1C(=O)OC(O)C12O (stereo not given) | -9.97% (inactive) |
| C=CC1(C)CC(O)C2(CCC3C(C)(C(=O)O)CCCC3(C)C2=O)C1 (stereo not given) | 2.67% (inactive) |

| Structure (SMILES) | activity change, negative = inhibition |
| --- | --- |
| C/C=C(\C)C(=O)O[C@@H]1[C@@H](C)[C@]2(O)[C@@H]3C=C(C)C(=O)[C@H]3CC(CO)=C[C@H]2C2C(C)(C)[C@@]21OC(=O)C(C)CC (stereo not given in full) | 0.353% [at 28 µM] (inactive) |
| CC(=O)OC[C@]12[C@H](OC(C)=O)[C@H](OC(=O)c3ccccc3)[C@@H]3[C@@H](OC(C)=O)[C@]1(OC3(C)C)[C@H](C)C[C@H](OC(C)=O)[C@@H]2OC(=O)c1ccccc1 | 14.5% [at 16.9 µM] (inactive) |
| CC(C)(O)/C=C/C(=O)[C@](C)(O)[C@H]1[C@H](O)C[C@@]2(C)[C@@H]3CC=C4[C@@H](C=C(O[C@@H]5O[C@H](CO)[C@@H](O)[C@H](O)[C@H]5O)C(=O)C4(C)C)[C@]3(C)C(=O)C[C@]12C | 7.52% [at 16.9 µM] (inactive) |
| CC(C)CC(=O)OC[C@@]1(O)C[C@@]23CC[C@H]4[C@@](C)(CCC[C@@]4(C)C(=O)O)[C@@H]2CC[C@@H]1C3 | -11.6% [at 28 µM] (inactive) |
| COC(=O)C[C@@H]1C(C(=O)O)=CO[C@@H](O[C@@H]2O[C@H](CO)[C@@H](O)[C@H](O)[C@H]2O)/C1=C\COC(=O)/C=C/c1ccc(O)c(OC)c1 | -2.92% [at 16.9 µM] (inactive) |
| COc1ccc(CCO[C@@H]2O[C@H](CO[C@@H]3OC[C@H](O)[C@H](O)[C@H]3O)[C@@H](O)[C@H](O)[C@H]2O)cc1 | 15.7% [at 28 µM] (inactive) |
| CC1(C)CC[C@]2(C(=O)O)CC[C@]3(C)C(=CCC4[C@@]5(C)C[C@@H](O)[C@H](O)[C@](C)(CO)C5CC[C@]43C)[C@@H]2[C@@H]1O (stereo not given in full) | -1.28% [at 28 µM] (inactive) |
| C=C1C(=O)OC2CC(C)C(CCC(C)=O)=CCC12 (stereo not given) | 2.49% (inactive) |
| COc1ccc(C2Oc3c(OC)cc(CCCO)cc3C2COC2OC(CO)C(O)C(O)C2O)cc1OC (stereo not given) | 10.1% [at 28 µM] (inactive) |
| CC/C=C\[C@H](O)[C@H](O)C1=C(C)C(=O)[C@]2(O1)C(=O)N[C@@](OC)(C(=O)c1ccccc1)[C@@H]2O | -21% [at 28 µM] (inactive) |
| CCCCC1CCN(CCCC(=O)c2ccccc2C)CC1 | -16.6% (inactive) |
| COc1cc(O)c2c(c1)C1=C[C@H](O)[C@@H](O)C[C@]1(C)OC2=O | -1.29% (inactive) |
| NC(=O)C1=CC2C3C=CC2C(OC3=O)O1 (stereo not given) | -5.25% [at 81.8 µM] (inactive) |
| CC(=O)/C=C/C1(O)C(C)CC(O[C@@H]2O[C@H](CO)[C@@H](O)[C@H](O)[C@H]2O)CC1(C)C (stereo not given in full) | 5.11% [at 28 µM] (inactive) |
| CCCCC1CCC(c2nc(-c3ccncc3)no2)CC1 (stereo not given) | -26.5% (inactive) |
| O=C(N/N=C/c1ccc(O)c(O)c1)c1cc2ccccc2cc1O | -5.87% [at 16.9 µM] (inactive) |
| N#Cc1ccc(-c2ccc(S(=O)(=O)Nc3cccc(N)n3)cc2)cc1 | 18.1% (inactive) |
| C=C1/C(=C/C=C2\CCC[C@]3(C)[C@@H]([C@H](C)CC[C@@H](O)C(C)(C)O)CC[C@@H]23)C[C@@H](O)C[C@@H]1O | 1.24% (inactive) |
| CC(=O)OC(C)(C)/C=C/C(=O)[C@](C)(O)C1[C@H](O)C[C@@]2(C)[C@@H]3CC=C4[C@@H](C[C@H](O[C@@H]5O[C@H](CO)[C@@H](O)[C@H](O)[C@H]5O)C(=O)C4(C)C)[C@]3(C)C(=O)C[C@]12C (stereo not given in full) | 4.76% [at 16.9 µM] (inactive) |
| CC(=O)O[C@@H]1[C@H](O[C@@H]2O[C@H](CO)[C@@H](O)[C@H](O)[C@H]2O)[C@@H](O[C@@H]2O[C@@H](C)[C@H](O)[C@@H](O[C@@H]3O[C@H](CO)[C@@H](O)[C@H](O)[C@H]3O)[C@H]2O)[C@H](OC(=O)C23CCC4(C)C(=CCC5C6(C)CC(O)C(O[C@@H]7O[C@H](C(=O)O)[C@@H](O)[C@H](O)[C@H]7O)C(C)(C(=O)O)C6CCC54C)C2CC(C)(C)CC3O)O[C@@H]1C (stereo not given in full) | -6.27% [at 11.2 µM] (inactive) |
